Screens from PubChem BioAssay.
ssDAF12 agonist – activators of S. stercoralis DAF-12 nuclear receptor; 1% of 370,000 active; activation, % at 6.8 µM; AID 652126; HEK293 ssDAF-12/GRIP1 lit1-tk-luc reporter, luminescence; % of 3 µM dafachronic acid response;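 active means activation above the mean over all tested compounds plus 3 SD, cut at about 0.9% in these data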
hgDAF-12 ag – activates the H. glycines DAF-12 receptor ligand-binding domain; HEK293 GAL4-hgDAF12 UAS-luciferase reporter, agonist luminescence; normalized to butyrate control; activation, % at 6.8 µM; 1.8% of 370,000 active; AID 687014;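 active means activation above a cutoff set at the mean of all screened compounds plus 3 SD, cut at about 10% in these data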
hcDAF-12 act – H. contortus DAF-12 activation, primary screen; HEK293 hcDAF-12 lit1-tk-luc reporter, luminescence; 0% DMSO, 100% Δ7-dafachronic acid; activation, % at 6.8 µM; 1.4% of 370,000 active; AID 652067;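 active means activation above the mean of all tested compounds plus 3 SD, cut at about 5.5% in these data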
AHR activator – activators of human aryl hydrocarbon receptor; P35869; AHR-responsive luciferase reporter cells, luminescence; activation, % at 5 µM; 2.5% of 320,000 active; in the data active means activation above about 47%
Target sequence (P35869 whole entry, looked up): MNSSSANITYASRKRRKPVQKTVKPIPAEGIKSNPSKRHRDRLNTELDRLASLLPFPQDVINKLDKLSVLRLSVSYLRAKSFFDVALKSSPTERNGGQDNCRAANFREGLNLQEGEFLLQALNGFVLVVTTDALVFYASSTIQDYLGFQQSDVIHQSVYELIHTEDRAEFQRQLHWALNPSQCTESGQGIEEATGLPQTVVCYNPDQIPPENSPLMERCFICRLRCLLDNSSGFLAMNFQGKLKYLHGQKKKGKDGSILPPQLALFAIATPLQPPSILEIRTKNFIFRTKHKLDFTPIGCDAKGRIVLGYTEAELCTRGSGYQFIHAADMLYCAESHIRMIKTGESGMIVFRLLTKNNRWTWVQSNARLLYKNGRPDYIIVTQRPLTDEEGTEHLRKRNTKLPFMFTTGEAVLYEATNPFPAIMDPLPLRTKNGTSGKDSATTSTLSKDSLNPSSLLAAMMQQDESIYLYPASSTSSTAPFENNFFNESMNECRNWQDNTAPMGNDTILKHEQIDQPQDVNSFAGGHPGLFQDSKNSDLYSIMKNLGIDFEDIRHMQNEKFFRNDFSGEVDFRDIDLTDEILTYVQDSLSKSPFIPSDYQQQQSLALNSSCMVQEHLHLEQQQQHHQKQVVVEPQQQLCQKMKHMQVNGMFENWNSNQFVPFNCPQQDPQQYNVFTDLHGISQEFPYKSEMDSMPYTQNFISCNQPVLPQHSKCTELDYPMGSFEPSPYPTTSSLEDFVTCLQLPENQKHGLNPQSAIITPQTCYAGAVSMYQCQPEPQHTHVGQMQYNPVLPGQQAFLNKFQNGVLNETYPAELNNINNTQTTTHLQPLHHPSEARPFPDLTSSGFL
DAX1 inh-1 – NR0B1 (DAX1) inhibition; 0.99% of 340,000 active; inhibition, % at 6.75 µM; HEK293 Gal4-DAX1 luciferase reporter, luminescence;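 active means inhibition above the mean over all tested compounds plus 3 SD, cut at about 4.2% in these data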;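 further: inhibition shows as a rise in luminescence from relieved DAX1 repression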
DAX1 inh-2 – inhibitors of DAX1 repression of SF-1 activated StAR promoter; inhibition, % at 6.8 µM; AID 652010; HEK293T StAR-luciferase reporter, SF-1/DAX-1 repression relief; 1.1% of 370,000 active;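 active means inhibition above the mean over all tested compounds plus 3 SD, cut at about 3.6% in these data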;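 further: higher inhibition means more luminescence from relief of DAX-1 repression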
DAX1 inh confirm – NR0B1 (human) inhibition, confirmation | inhibition, % at 6.8 µM | shares compounds with DAX1 inh-2 | 87% of 2,400 active | AID 652134 | HEK293T StAR-promoter luciferase reporter, SF-1/DAX-1 repression;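 active means inhibition above the average of every tested compound plus 3 SD, cut at about 3.8% in these data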;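 further: active compounds raise luminescence by relieving repression of the StAR reporter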
SF1 mutant ctr – nonselective inhibitor or artifact in SF-1 mutant DAX1 counter-screen. shares compounds with DAX1 inh-2. HEK293 StAR-luciferase, SF-1 AF2 mutant, luminescence. inhibition, % at 6.8 µM. 78% of 2,400 active;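 active means inhibition above the mean of all tested compounds plus 3 SD, cut at about 3% in these data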
LXRb hcDAF ctr – activates human LXR-beta, counter-screen for hcDAF-12 agonists. shares compounds with hcDAF-12 act. HEK293 Gal4-LXR tk-luc reporter, luminescence, 24 h; normalized: DMSO 0%, positive control 100%. activation, % at 6.8 µM. 3,400 tested, under 10 active;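 active means mean percent activation of the reporter above a cutoff set as the average over tested compounds plus their standard deviation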
hcDAF12 ag – hcDAF-12 agonism, confirmation assay; shares compounds with hcDAF-12 act; activation, % at 6.8 µM; HEK293 hcDAF-12 lit1-tk-luc reporter, luminescence; % of Δ7-dafachronic acid response; 61% of 3,400 active;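 active means mean activation across triplicate tests above the threshold derived from the earlier primary screen, cut at about 5.5% in these data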
hgDAF12 conf – confirmation of H. glycines DAF-12 agonists. shares compounds with hgDAF-12 ag. HEK293 GAL4-hgDAF12 luciferase reporter, agonist mode; percent of butyrate response. activation, % at 6.8 µM. 80% of 3,300 active. AID 743050;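 active means mean activation over triplicate wells above the hit cutoff derived from the earlier primary screen, cut at about 11% in these data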
LXRb DAF12 ctr – counter-screen for DAF-12 agonists: agonists of human LXR-beta; shares compounds with hgDAF-12 ag; HEK293 Gal4-LXR luciferase reporter, 24 h; activation, % at 6.8 µM; 3,300 tested, under 10 active; AID 743051;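 active means mean activation of the triplicate above a set limit carried over from the primary screen, none filed active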
Large screens that a line does not name were inactive (follow-up assays come after a bar, where shown). Sampled rows, rich in hits. Any-hit rate of the full collection: about 5.7%.

O=C(CSc1nnc(-c2cccnc2)o1)Nc1ccccc1F	hgDAF-12 ag 14, DAX1 inh-2 8.4 | DAX1 inh confirm 11 | SF1 mutant ctr 4.4 | hgDAF12 conf 12 | LXRb DAF12 ctr inactive
N#C/C(=N\Nc1ccc(F)cc1)C(=N)N1CCCCCC1	hgDAF-12 ag 14.4, hcDAF-12 act 9.2, DAX1 inh-1 4.4, DAX1 inh-2 7.0 | DAX1 inh confirm 14.6 | SF1 mutant ctr 4.0 | LXRb hcDAF ctr inactive | hcDAF12 ag 7.3 | hgDAF12 conf 17.9 | LXRb DAF12 ctr inactive
Nc1ccc(C(=O)Nc2nc3ccccc3s2)cc1	ssDAF12 agonist 1.2, hgDAF-12 ag 21.1, hcDAF-12 act 6.6, DAX1 inh-2 5.3 | DAX1 inh confirm 5.6 | SF1 mutant ctr 3.0 | LXRb hcDAF ctr inactive | hcDAF12 ag 8.7 | hgDAF12 conf 21.1 | LXRb DAF12 ctr inactive
CC(=O)Nc1ccc(Sc2ncccc2C(=O)Nc2ccc(OC(F)(F)F)cc2)cn1	none
C=CCn1c(C)cc(C(=O)Cn2nc(C(=O)O)c3ccccc3c2=O)c1C	ssDAF12 agonist 0.9, hgDAF-12 ag 15, DAX1 inh-2 5.0 | DAX1 inh confirm 10 | SF1 mutant ctr 4.0 | hgDAF12 conf 13 | LXRb DAF12 ctr inactive
COc1ccccc1NC(=O)CSc1nnc(-c2ccc(C)cc2)o1	hgDAF-12 ag 14, DAX1 inh-2 6.3 | DAX1 inh confirm 15 | SF1 mutant ctr 8.3 | hgDAF12 conf 17 | LXRb DAF12 ctr inactive
O=C(Nc1nnc([C@@H]2C[C@H](O)[C@@H](CO)O2)s1)c1cccc2ccccc12	hgDAF-12 ag 25, DAX1 inh-2 5.0 (no result: AHR activator, DAX1 inh-1) | DAX1 inh confirm 8.7 | SF1 mutant ctr 5.6 | hgDAF12 conf 13 | LXRb DAF12 ctr inactive
O=C(Cc1ccccc1)N1CCc2ccccc21	none
COc1ccc(CNc2nc3ccccc3n2C)c(OC)c1	hgDAF-12 ag 13.3, DAX1 inh-2 6.4 | DAX1 inh confirm 12.5 | SF1 mutant ctr 7.4 | hgDAF12 conf 15.2 | LXRb DAF12 ctr inactive
COc1cc(NC(=O)CSc2nc(C)cc(=O)[nH]2)cc(OC)c1	none (no result: AHR activator, DAX1 inh-1)
Cc1ccc(N/N=C(\C#N)C(=N)N2CCCCCC2)cc1	ssDAF12 agonist 2.0, hgDAF-12 ag 19.4, hcDAF-12 act 11.5, DAX1 inh-2 10.2 | DAX1 inh confirm 16.1 | SF1 mutant ctr 6.8 | LXRb hcDAF ctr inactive | hcDAF12 ag 9.7 | hgDAF12 conf 23.3 | LXRb DAF12 ctr inactive
NC(=O)NC(CC(=O)N1CCc2ccccc2C1)c1ccc(Cl)cc1 (stereo not given)	none
COc1ccc(/C=N/Nc2cc(OC)ncn2)cc1	ssDAF12 agonist 2.2, hgDAF-12 ag 14, hcDAF-12 act 9.2, DAX1 inh-2 6.5 | DAX1 inh confirm 15 | SF1 mutant ctr 7.2 | LXRb hcDAF ctr inactive | hcDAF12 ag 9.4 | hgDAF12 conf 16 | LXRb DAF12 ctr inactive
COc1ccc(Cl)cc1NC(=S)NC1CCCC1	none
COc1cccc(Nc2ncnc3ccc(Br)cc23)c1	none (no result: AHR activator)
Cc1cc(C(=O)CSc2cccc[n+]2[O-])c(C)n1-c1ccccc1	hgDAF-12 ag 16, hcDAF-12 act 7.5, DAX1 inh-2 8.1 | DAX1 inh confirm 17 | SF1 mutant ctr 7.8 | LXRb hcDAF ctr inactive | hcDAF12 ag 7.2 | hgDAF12 conf 13 | LXRb DAF12 ctr inactive
CN(C)c1ccc(-c2nnc(-c3cccs3)o2)cc1	hgDAF-12 ag 20, DAX1 inh-1 4.4, DAX1 inh-2 5.8 | DAX1 inh confirm 15 | SF1 mutant ctr 5.9 | hgDAF12 conf 17 | LXRb DAF12 ctr inactive
CS(=O)(=O)N(CC(=O)N1CCCCCC1)c1cccc(F)c1	none
O=C(OCC#CCSc1nnc(-c2cccc3ccccc23)o1)c1ccc(F)cc1F	none (no result: AHR activator, DAX1 inh-1, DAX1 inh-2)
C(=C\c1ccccc1)/C=N/Nc1nc2ccccc2s1	ssDAF12 agonist 2.2, hgDAF-12 ag 19, hcDAF-12 act 16, DAX1 inh-1 5.7, DAX1 inh-2 5.3 | DAX1 inh confirm 14 | SF1 mutant ctr 11 | LXRb hcDAF ctr inactive | hcDAF12 ag 9.6 | hgDAF12 conf 20 | LXRb DAF12 ctr inactive
Clc1ccccc1Nc1nc2ccccc2o1	ssDAF12 agonist 1.2, hgDAF-12 ag 13.4, hcDAF-12 act 11.0, DAX1 inh-2 9.3 | DAX1 inh confirm 13.7 | SF1 mutant ctr 9.0 | LXRb hcDAF ctr inactive | hcDAF12 ag 10.4 | hgDAF12 conf 23.1 | LXRb DAF12 ctr inactive
CCS(=O)(=O)Nc1cc(-c2nc3cccnc3s2)ccc1C	hgDAF-12 ag 22, hcDAF-12 act 8.3, AHR activator 70, DAX1 inh-2 6.4 | DAX1 inh confirm 8.9 | SF1 mutant ctr 7.7 | LXRb hcDAF ctr inactive | hcDAF12 ag 5.6 | hgDAF12 conf 16 | LXRb DAF12 ctr inactive
CCC(=O)C1CCCN(C(=O)CCc2nnc(-c3ccc4c(c3)OCO4)o2)C1 (stereo not given)	none
COc1ccccc1/C=N/Nc1cc(N(C)C)nc(N(C)C)n1	none
Nc1nc(CSc2ncn(-c3ccccc3)n2)cs1	none (no result: ssDAF12 agonist, hgDAF-12 ag, hcDAF-12 act, DAX1 inh-2)
CC(=O)Oc1ccc(/C=N/NC(=S)Nc2ccccc2)cc1	hgDAF-12 ag 17, DAX1 inh-2 5.0 | DAX1 inh confirm 15 | SF1 mutant ctr 8.4 | hgDAF12 conf 16 | LXRb DAF12 ctr inactive
O=C(CSc1ccsc1[N+](=O)[O-])NCCc1ccc(Cl)cc1	none
CN(C)c1ccc(NC(=O)CSc2nc(N)c(C(=O)Nc3ccc(N(C)C)cc3)s2)cc1	none
